# From PubChem BioAssay AID1619 (SRMLSC, 2009)
# The campaign covered roughly 220,000 compounds. About 830 (0.38%) were called active. Not all results are given here. Entries with a potency or affinity are not part of this list. Unmarked numbers belong to inactive results.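 How the source made its calls: active means compound inhibiting the enzyme by more than half at any dose during confirmatory dose-response retesting; inconclusive means strong single-dose inhibitors picked by rank but not retested; inactive means the rest.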
# Target: Leucine aminopeptidase (Plasmodium falciparum (isolate 3D7)) (UniProt Q8IL11)
# Sequence (Q8IL11 whole entry, looked up): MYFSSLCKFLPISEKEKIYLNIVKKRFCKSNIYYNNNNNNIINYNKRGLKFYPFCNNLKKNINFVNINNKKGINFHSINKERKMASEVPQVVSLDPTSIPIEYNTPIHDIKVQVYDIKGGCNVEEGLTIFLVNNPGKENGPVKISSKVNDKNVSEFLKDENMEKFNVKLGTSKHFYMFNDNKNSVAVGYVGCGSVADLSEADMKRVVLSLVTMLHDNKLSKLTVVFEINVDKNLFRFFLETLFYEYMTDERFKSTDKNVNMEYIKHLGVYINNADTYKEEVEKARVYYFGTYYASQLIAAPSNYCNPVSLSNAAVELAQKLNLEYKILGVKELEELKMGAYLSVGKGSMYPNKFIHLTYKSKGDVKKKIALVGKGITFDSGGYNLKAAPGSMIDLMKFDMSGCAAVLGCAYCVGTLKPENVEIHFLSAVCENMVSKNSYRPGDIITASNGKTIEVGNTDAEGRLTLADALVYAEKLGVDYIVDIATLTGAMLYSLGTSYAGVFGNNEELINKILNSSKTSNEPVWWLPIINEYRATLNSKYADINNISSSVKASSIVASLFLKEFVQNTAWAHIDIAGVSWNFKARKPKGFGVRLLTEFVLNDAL
# Assay: P. falciparum M17LAP inhibitors, primary screen, biochemical, fluorogenic H-Leu-NHMec substrate, 1536-well (AID 1619);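 further: plate controls were full reaction with DMSO carrier for no effect and no enzyme background for full effect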
# Details: recombinant M17LAP, H-Leu-NHMec fluorogenic kinetic assay; at 30 µM; active compounds read high
row,Compound,inhibition [%]
1,CC(SC(=S)N1CCCC1)C(=O)O (stereo unspecified),-0.65
2,O=C(OCCN1CCOCC1)C(c1ccccc1)c1ccccc1,-9.47
3,FC(F)(F)c1nnc2ccc(NCn3nnc4ccccc43)nn12,22.6
4,O=C(c1cnc2n(c1=O)CCS2)N(C1CCCCC1)C1CCCCC1,11.3
5,CC(C)C(C)(C#N)NC(=O)CSc1nc2scc(-c3ccc(F)cc3)c2c(=O)n1Cc1ccccc1 (stereo unspecified),11.3
6,COc1cccc(F)c1C(C[N+](=O)[O-])c1c(N)n(C)c(=O)n(C)c1=O (stereo unspecified),2.97
7,N#CCOc1nc(N2CCCC2)nc(N2CCCC2)n1,1.35
8,Cc1cc(OCC(=O)c2ccc(F)cc2)ccc1N1C(=O)CCC1=O,-4.66
9,O=C(/C=C/c1ccco1)Nc1cccnc1Cl,5.61
10,O=C(/C=C/c1ccco1)Nc1ccccc1C(=O)O,27.5
11,COc1ccccc1NS(=O)(=O)c1cccc(C(=O)N/N=C/c2ccccc2OCC(=O)O)c1,16.5
12,CCN(CC)S(=O)(=O)c1cccc(C(=O)N/N=C/c2ccccc2OCC(=O)O)c1,13.9
13,COCCOC(=O)c1c(C)oc2ccc(NS(=O)(=O)c3ccc(C(=O)O)cc3)cc12,32.9
14,COCCOC(=O)c1c(C)oc2ccc(NS(=O)(=O)c3ccc(C)cc3)cc12,2.98
15,O=C(O)c1cc(S(=O)(=O)Nc2ccc3oc(=O)sc3c2)ccc1O,51.1
16,COc1ccc(S(=O)(=O)Nc2ccc3oc(C)c(C(=O)O)c3c2)cc1,6.21
17,Cc1cc(C(=O)CN2C(=O)C(=O)N(Cc3ccccc3)C2=O)c(C)n1-c1ccc2c(c1)OCCO2,-11.2
18,CC(C)c1nc(SCC(=O)Nc2c[nH]c(=O)[nH]c2=O)c2cnn(-c3ccccc3)c2n1,-6
19,CC(=O)OCC(=O)Nc1ccccc1OC(F)F,-2.65
20,Cc1ccc(CNC(=O)C2CCCN(c3nc4ccsc4c(=O)s3)C2)cc1 (stereo unspecified),-6.15
21,C#CCOCCOCCOCCNc1nc(N2CCN(C(=O)C([C@@H](C)CC)n3cc(C(N)CO)nn3)CC2)nc(N2CCN(C(=O)[C@H](CCC(=O)O)n3cc(C(N)CC(C)C)nn3)CC2)n1 (stereo partly specified),2.95
22,O=C(N=C1c2ccccc2CN1c1ccc(F)c(F)c1)c1cccnc1,3.87
23,Cc1ccc(C(=O)Nc2c(C)cc(-c3ccc(Cl)cc3)oc2=O)cc1,2.9
24,CC1(CCc2ccccc2)NC(=S)N(c2ccccc2)N1 (stereo unspecified),10.2

row,Compound,inhibition [%]
1,CCCCC(=O)NNC(=S)NC(=O)c1ccc(C)cc1,59.8
2,CCCCCC(=O)NNC(=S)NC(=O)c1ccccc1[N+](=O)[O-],14.3
3,CCCCCCCC(=O)NNC(=O)c1ccc([N+](=O)[O-])cc1,1.27
4,Cc1cccc(NC(=S)NNC(=O)c2cccc([N+](=O)[O-])c2)c1,3.9
5,CCCC(=O)Nc1ccc(C(=O)NNC(=O)c2cccc([N+](=O)[O-])c2)cc1,4.12
6,O=C(CNC(=S)NC(=O)c1cccc([N+](=O)[O-])c1)c1ccccc1,-0.71
7,CCCCC(=O)NNC(=S)NC(=O)c1ccc([N+](=O)[O-])cc1,44.2
8,CCCCC(=O)Nc1cccc(NC(=O)c2cccc([N+](=O)[O-])c2)c1,5.17
9,O=C(CSc1nnc2sc3ccccc3n12)c1ccco1,-1.98
10,O=C(CC1SC(=NCCc2ccccc2)N(/N=C/c2cccs2)C1=O)Nc1ccc(Cl)cc1 (stereo unspecified),-1.78
11,c1ccc2c(-c3cc(C4CCNCC4)[nH]n3)cccc2c1,-3.07
12,CCCc1cc(C(=O)NCc2ccco2)no1,-5.04
13,COc1ccccc1CC(=O)NNC(=O)c1cccs1,-2.69
14,O=C(CSc1nccc(=O)[nH]1)N1CCN(c2ccccc2)CC1,5.66
15,CCOC(=O)COc1ccc(S(=O)(=O)Nc2ccc3c(c2)OCCO3)cc1,2.78
16,COC(=O)c1ccc(NC(=O)CSc2nc(C)cc(=O)[nH]2)cc1,35.4
17,COc1ccc(NC(=O)CSc2nc(C)cc(C(F)(F)F)n2)cc1,19
18,Cc1ccc(NC(=O)CSc2nc(O)cc(=O)n2C)cc1,7.3
19,COc1ccc2nc(NC(=O)CSc3nccc(C)n3)sc2c1,1.42
20,COc1ccc(NC(=O)CSc2nc(C)cc(C)n2)cc1,44
21,Cc1cc(=O)[nH]c(SCC(=O)Nc2ccc(C(=O)O)cc2)n1,8.39
22,Cn1c(SCC(=O)Nc2ccc(Br)cc2)nc(O)cc1=O,10.4
23,Cc1cc(C)nc(NC(=O)CSc2nccc(C)n2)n1,5.87
24,Cc1cc(C)n(-c2nnc(C)n2N)n1,1.79

row,Compound,inhibition [%]
1,COc1ccc(-c2ccn(-c3cccc(F)n3)n2)cc1,10.6
2,O=C(N/N=C/c1ccc2c(c1)OCO2)C(=O)Nc1ccccc1,5.86
3,CC(=O)c1ccccc1OCCn1nnc(-c2ccc(C)cc2)n1,12.1
4,CCCOc1ccc(-c2c(C(=O)N/N=C/c3ccc(C)cc3)nnn2-c2nonc2N)cc1,-4.98
5,CCOC(=O)C1=C(Nc2ccc(C)cc2)CC(C)(O)C(C(=O)OCC)C1c1ccccc1 (stereo unspecified),0.02
6,Cc1cc(C)nc(N2CCC(C(=O)Nc3nnc(C)s3)CC2)n1,1.03
7,CC(C)(C)Nc1nc2cc([N+](=O)[O-])ccc2o1,2.86
8,COc1ccc(NC(=O)CSc2c(C)n[nH]c2C)cc1,21.7
9,CCN(CC)c1ccc(NC(=O)CSc2nnc3nc(C)cc(C)n23)cc1,45.5
10,Cc1cc(C)nc(SCC(=O)Nc2ccc(N3CCOCC3)cc2)n1,24.8
11,Cc1nn(-c2nnc(C)c(=O)[nH]2)c(C)c1SCC(=O)Nc1ccc(F)cc1,46.2
12,Cc1nn(-c2nnc(C)c(=O)[nH]2)c(C)c1SCC(=O)Nc1ccc(C(C)C)cc1,63.3
13,COc1ccc(NC(=O)CSc2ccc(C)cc2)cc1,-1.37
14,COc1ccc(Cc2nn3c(-c4ccccc4OC)nnc3s2)cc1,18.6
15,CC1=CC(C)(C)n2c(O)c(N=N)c3c(C)c(C)cc1c32,14.8
16,Cc1c(C(=O)NCCSCc2ccccc2Cl)cccc1[N+](=O)[O-],4.93
17,CCOc1ccc(NC(=O)Nc2cc(-c3ccccc3)sc2C(=O)OC)cc1,-2.36
18,Cc1cc(C)nc(SCC(=O)Nc2ncc3c(n2)CCCC3=O)n1,-1.93
19,Cc1nn(C)cc1CN(C)C(=O)c1nn2c(c1Cl)NC(c1cccs1)CC2C(F)(F)F (stereo unspecified),11.7
20,CC(C)(C)C(=O)N1CCC(O)(CS(=O)(=O)Cc2ccccc2Cl)CC1,13.8
21,Cc1ccc(-n2c(SCC(N)=O)nnc2-c2cccnc2)c(C)c1,1.98
22,Cc1ccc(-n2c(SCC(=O)N3CCCc4ccccc43)nnc2-c2cccnc2)c(C)c1,7.68
23,Cc1cccc(C)c1NC(=S)N1CCC(c2ccccc2)C1 (stereo unspecified),2.96
24,O=c1nc(-c2ccccc2)c2cc(Cl)ccc2[nH]1,3.02

row,Compound,inhibition [%]
1,COc1ccc(/C=C2\CCCC3C2=NN(C(=O)c2scnc2C)C3c2ccc(OC)c(OC)c2)cc1OC (stereo unspecified),-6.36
2,Nc1nc2ncc(C(=O)c3cc(F)ccc3O)cc2s1,12.6
3,Cc1[nH]nc2ncc(C(=O)c3cc(F)ccc3O)cc12,9.66
4,CS(=O)(=O)Nc1nnc(Cc2ccccc2)s1,9.67
5,CCCn1c(NCc2cccc(OC)c2O)nc2ccccc21,-4.67
6,COc1cc(/C=N/n2c(C)n[nH]c2=S)ccc1OCc1ccc(F)cc1,-2.61
7,CC(C)(C)OC(=O)N1CCCC1C(=O)O (stereo unspecified),-3.69
8,O=C(Cn1cnc2ccccc2c1=O)c1c[nH]c2ccccc12,11.6
9,Cc1ccc(NC(=O)Nc2cccs2)cc1,22.4
10,COc1ccc(NC(=O)Nc2ccc3nccnc3c2)cc1,37.8
11,CC(=O)Nc1ccc2oc(C)nc2c1,0.35
12,Cc1nc2cc(NC(=O)Nc3ccc(Br)cc3)ccc2o1,-1.6
13,CCc1ccc(NC(=O)Nc2cccs2)cc1,38.6
14,CCOc1ccc(NC(=O)c2ccc3nccnc3c2)cc1,-3.72
15,CCn1c(=O)c(C(=O)NCc2cccnc2)c(O)c2ccccc21,2
16,CS(=O)(=O)N1N=C(c2ccco2)CC1c1ccccc1Cl (stereo unspecified),5.77
17,CN(C(=O)CSc1nc(-c2ccccc2)c(-c2ccccc2)o1)C1CCS(=O)(=O)C1 (stereo unspecified),5.76
18,NC(=O)c1c(-c2ccc(Cl)cc2Cl)csc1NC(=O)Cc1ccccc1,6.81
19,CC(=O)Nc1ccc(NC(=O)CSc2nnc(-c3ccccc3)n2Cc2ccc3c(c2)OCO3)cc1,5.97
20,COC(=O)c1[nH]c2c(c1C)C(=O)CCC2,6.36
21,CCN1C(=O)/C(=C2\C=Cc3cc(C)ccc3N2CC)OC1=S,1.65
22,CC1=NN(Cc2ccccc2)C(=O)/C1=C\c1ccc(N(C)C)cc1,3.83
23,CCOc1cc(/C=C2\C(=O)N(CCC#N)N=C2C)ccc1OCC(N)=O,4.75
24,CC1=C(C(=O)OC(C)C)C(c2cn(-c3ccccc3)nc2-c2cccs2)NC(=O)N1 (stereo unspecified),2.02
